Assay [1] addresses human Peroxisome Proliferator-activated Receptor alpha (PPARa), PPARA (gene 5465) (UniProt Q07869). Description: ATG_PPARa_TRANS: Attagene TRANS-FACTORIAL HepG2 Assay for human Peroxisome Proliferator-activated Receptor alpha (PPARa) (AID 2283001).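 As to AC50: potency for gain of reporter signal over DMSO so agonist or activator.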 The procedure, abridged:
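Transient HepG2 transfection, GAL4-UAS reporters, NR-Gal4 chimeras; 24 h compound exposure. Readout: reporter transcripts by RT-PCR, 6-FAM primer extension, HpaI digest, capillary electrophoresis. Positive direction vs DMSO baseline.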

Assay [2] addresses human Peroxisome Proliferator-activated Receptor delta (PPARd), PPARD (gene 5467) (UniProt Q03181). Description: ATG_PPARd_TRANS: Attagene TRANS-FACTORIAL HepG2 Assay for human Peroxisome Proliferator-activated Receptor delta (PPARd) (AID 2283002). The procedure, abridged:
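Read-out: reporter mRNA induction, quantified by fluorescent RT-PCR products resolved by capillary electrophoresis. Human HepG2 liver cells carried transiently transfected Gal4-UAS reporter constructs with chimeric NR-Gal4 fusions. Cells were dosed for 24 h; DMSO served as baseline.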

Assay [3] addresses human Retinoic Acid Receptor beta (RARb), RARB (gene 5915) (UniProt P10826). Kind of assay: ATG_RARb_TRANS: Attagene TRANS-FACTORIAL HepG2 Assay for human Retinoic Acid Receptor beta (AID 2283004). The procedure, abridged:
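Transient transfection of HepG2 with multiple reporter units → chemical dosing, 24 h → total RNA isolation → RT with oligo(dT) → reporter-specific PCR, 6-FAM primer extension, HpaI digest → capillary electrophoresis. Positive direction vs DMSO control.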

Assay [4] has as its target Retinoic acid receptor alpha (Homo sapiens) (UniProt P10276). Description: ATG_RARa_TRANS: Attagene TRANS-FACTORIAL HepG2 Assay for human Retinoic Acid Receptor alpha (RARa) (AID 2283005). The procedure, abridged: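 HepG2 transiently transfected with multiplex GAL4-UAS reporter units including a human RARa–GAL4 chimera; 24 h compound exposure. Reporter mRNA quantified by RT-PCR, 6-FAM labeling and capillary electrophoresis; gain of signal versus DMSO.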

Assay [5] has as its target Nuclear receptor subfamily 1 group I member 2 (Homo sapiens) (UniProt O75469). Kind of assay: ATG_PXR_TRANS: Attagene TRANS-FACTORIAL HepG2 Assay for human Pregnane X Receptor (PXR) (AID 2283008). The procedure, abridged: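 Multiplexed TRANS reporter panel in HepG2; this component tracks PXR-Gal4-driven reporter mRNA after 24 h dosing, measured by RT-PCR with capillary electrophoresis fluorescence, fitted against DMSO.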

Assay [6] concerns the target human Retinoic Acid Receptor gamma (RARg), RARG (gene 5916) (UniProt P13631). Description: ATG_RARg_TRANS: Attagene TRANS-FACTORIAL HepG2 Assay for human Retinoic Acid Receptor gamma (RARg) (AID 2283009). The procedure, abridged:
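Gain-of-signal relative to DMSO is reported from fluorescent capillary electrophoresis of RT-PCR reporter products. These came from HepG2 cells expressing transfected RARg-GAL4 chimeras with UAS reporters, harvested 24 h after dosing.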

The target of assay [7] is Peroxisome proliferator-activated receptor gamma (Homo sapiens) (UniProt P37231). Kind of assay: ATG_PPARg_TRANS: Attagene TRANS-FACTORIAL HepG2 Assay for human Peroxisome Proliferator-activated Receptor-gamma (PPARg) (AID 2283007). Summed up: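 Liver-derived HepG2 cells expressing an exogenous NR-Gal4 chimera alongside GAL4-UAS reporter genes; 24 h exposure. Fluorescence of reporter RT-PCR products, separated by capillary electrophoresis, gives mRNA induction relative to DMSO.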

Broadly, the AC50 is the concentration giving half of the maximal activity seen.

Molecules are shown by their SMILES. Results filed as inconclusive are left out. The source made the active and inactive calls. The calls were made as follows: active = hit-call score of the fitted dose curve at least 0.9, where 1 is the maximum; inconclusive = response in the unintended direction; inactive = score below 0.9.

human Peroxisome Proliferator-activated Receptor delta (PPARd), PPARD (gene 5467), sequence (Q03181 whole entry, looked up, the tested form may be a part): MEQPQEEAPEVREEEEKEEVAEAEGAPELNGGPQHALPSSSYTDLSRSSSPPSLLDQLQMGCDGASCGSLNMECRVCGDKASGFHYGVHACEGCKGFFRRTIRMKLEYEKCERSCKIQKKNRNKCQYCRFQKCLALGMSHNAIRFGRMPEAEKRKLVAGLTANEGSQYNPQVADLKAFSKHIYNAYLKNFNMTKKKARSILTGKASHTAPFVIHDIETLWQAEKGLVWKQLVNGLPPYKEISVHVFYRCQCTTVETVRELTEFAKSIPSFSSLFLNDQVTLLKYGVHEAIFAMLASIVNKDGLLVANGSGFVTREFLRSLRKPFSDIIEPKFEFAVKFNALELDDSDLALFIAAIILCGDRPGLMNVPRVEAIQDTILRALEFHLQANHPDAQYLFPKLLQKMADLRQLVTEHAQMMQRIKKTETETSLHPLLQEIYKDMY
human Retinoic Acid Receptor gamma (RARg), RARG (gene 5916), sequence (P13631 whole entry, looked up, the tested form may be a part): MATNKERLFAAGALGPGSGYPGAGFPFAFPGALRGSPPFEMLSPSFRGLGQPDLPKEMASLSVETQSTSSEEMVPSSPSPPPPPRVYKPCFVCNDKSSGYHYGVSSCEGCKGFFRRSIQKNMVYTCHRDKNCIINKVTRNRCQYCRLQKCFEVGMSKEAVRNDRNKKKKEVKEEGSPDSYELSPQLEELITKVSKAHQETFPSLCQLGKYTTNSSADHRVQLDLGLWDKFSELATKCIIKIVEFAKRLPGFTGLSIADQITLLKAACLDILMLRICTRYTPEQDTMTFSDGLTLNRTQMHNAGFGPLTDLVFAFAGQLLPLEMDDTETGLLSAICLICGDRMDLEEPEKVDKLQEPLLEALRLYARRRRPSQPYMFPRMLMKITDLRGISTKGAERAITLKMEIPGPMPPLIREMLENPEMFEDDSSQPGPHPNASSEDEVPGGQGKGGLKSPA
Peroxisome proliferator-activated receptor gamma (Homo sapiens), sequence (P37231 whole entry, looked up, the tested form may be a part): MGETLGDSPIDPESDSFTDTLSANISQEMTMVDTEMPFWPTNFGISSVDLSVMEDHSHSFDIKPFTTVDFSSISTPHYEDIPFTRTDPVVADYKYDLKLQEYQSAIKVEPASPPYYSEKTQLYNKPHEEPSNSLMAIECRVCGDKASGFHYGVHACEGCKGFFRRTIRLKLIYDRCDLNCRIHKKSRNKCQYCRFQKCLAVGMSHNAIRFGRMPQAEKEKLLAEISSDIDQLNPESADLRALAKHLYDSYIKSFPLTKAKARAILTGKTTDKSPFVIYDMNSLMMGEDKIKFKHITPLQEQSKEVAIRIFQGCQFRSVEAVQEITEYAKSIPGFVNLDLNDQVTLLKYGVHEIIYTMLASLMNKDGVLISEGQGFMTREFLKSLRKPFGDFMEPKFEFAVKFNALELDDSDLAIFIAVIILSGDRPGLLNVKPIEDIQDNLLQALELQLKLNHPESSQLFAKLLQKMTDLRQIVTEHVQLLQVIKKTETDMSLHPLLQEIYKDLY
Retinoic acid receptor alpha (Homo sapiens), sequence (P10276 whole entry, looked up, the tested form may be a part): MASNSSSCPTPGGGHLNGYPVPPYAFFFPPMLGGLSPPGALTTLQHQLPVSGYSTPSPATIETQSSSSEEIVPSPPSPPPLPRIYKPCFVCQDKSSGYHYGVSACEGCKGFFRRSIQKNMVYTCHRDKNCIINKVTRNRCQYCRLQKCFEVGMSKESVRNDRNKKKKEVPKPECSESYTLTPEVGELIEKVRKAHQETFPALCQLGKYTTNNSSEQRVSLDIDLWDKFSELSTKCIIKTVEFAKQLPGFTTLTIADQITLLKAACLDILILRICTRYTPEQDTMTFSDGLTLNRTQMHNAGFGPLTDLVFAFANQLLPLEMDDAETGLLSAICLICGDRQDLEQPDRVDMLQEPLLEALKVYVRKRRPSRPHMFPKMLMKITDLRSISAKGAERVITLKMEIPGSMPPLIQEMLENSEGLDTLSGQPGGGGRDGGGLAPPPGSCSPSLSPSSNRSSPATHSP
human Retinoic Acid Receptor beta (RARb), RARB (gene 5915), sequence (P10826 whole entry, looked up): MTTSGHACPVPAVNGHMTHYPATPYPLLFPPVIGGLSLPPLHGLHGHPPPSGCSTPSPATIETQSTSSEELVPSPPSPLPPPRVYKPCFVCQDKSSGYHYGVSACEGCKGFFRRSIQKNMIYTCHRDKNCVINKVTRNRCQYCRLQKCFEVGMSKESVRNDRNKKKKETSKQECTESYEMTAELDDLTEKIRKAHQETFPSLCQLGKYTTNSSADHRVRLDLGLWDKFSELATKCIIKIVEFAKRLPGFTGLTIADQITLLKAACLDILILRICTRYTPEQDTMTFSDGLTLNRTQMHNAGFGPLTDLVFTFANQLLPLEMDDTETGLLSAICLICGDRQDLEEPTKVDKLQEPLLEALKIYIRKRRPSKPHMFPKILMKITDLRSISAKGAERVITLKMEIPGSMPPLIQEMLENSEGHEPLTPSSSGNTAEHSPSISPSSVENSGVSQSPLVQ
human Peroxisome Proliferator-activated Receptor alpha (PPARa), PPARA (gene 5465), sequence (Q07869 whole entry, looked up, the tested form may be a part): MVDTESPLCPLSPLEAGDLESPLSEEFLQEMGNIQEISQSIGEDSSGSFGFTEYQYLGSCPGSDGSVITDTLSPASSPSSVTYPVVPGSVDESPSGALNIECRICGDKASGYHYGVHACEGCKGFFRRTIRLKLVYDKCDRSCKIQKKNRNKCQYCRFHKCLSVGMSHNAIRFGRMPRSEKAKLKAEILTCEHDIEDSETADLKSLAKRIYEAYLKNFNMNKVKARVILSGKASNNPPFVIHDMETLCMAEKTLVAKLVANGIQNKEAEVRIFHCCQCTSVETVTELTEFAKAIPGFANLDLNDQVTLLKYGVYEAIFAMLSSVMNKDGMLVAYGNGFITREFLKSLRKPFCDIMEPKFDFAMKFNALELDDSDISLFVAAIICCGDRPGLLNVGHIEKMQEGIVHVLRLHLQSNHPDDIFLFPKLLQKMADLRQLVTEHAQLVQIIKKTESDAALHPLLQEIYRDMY
Nuclear receptor subfamily 1 group I member 2 (Homo sapiens), sequence (O75469 whole entry, looked up, the tested form may be a part): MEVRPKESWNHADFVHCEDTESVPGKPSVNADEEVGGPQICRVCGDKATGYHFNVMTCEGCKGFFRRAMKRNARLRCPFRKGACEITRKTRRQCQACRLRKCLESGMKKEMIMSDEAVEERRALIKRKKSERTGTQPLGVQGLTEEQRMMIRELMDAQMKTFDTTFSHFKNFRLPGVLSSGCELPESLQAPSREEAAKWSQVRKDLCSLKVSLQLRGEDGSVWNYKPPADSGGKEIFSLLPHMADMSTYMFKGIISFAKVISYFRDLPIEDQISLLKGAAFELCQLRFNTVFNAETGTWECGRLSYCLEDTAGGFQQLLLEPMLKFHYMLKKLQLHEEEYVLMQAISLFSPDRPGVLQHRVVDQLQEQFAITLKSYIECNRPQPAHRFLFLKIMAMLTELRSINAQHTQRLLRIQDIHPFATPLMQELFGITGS

With `CCN(CC)c1cccc(C)c1`, the outcome in assay [1], in assay [2], in assay [3], in assay [4], in assay [5] and in assay [6] was inactive.

Regarding `CC1(C)C(=O)N(CO)C(=O)N1CO`, the molecule was classed as inactive in assay [1], in assay [2], in assay [3], in assay [4], in assay [5] and in assay [6].

For `CC(=O)OCc1ccccc1`, the molecule was classed as inactive in assay [1], in assay [2], in assay [3] and in assay [7].

Regarding `CCCSSCCC`, the molecule was classed as inactive in assay [1], in assay [2], in assay [4] and in assay [6].

For `CCC1COC(=O)O1` (configuration not stated), the molecule was called inactive in assay [1], in assay [2], in assay [3] and in assay [7].

`C/C=C/C=C/CCCCCCCO`: the molecule was classed as inactive in assay [1] and in assay [5]. In addition, the AC50 was 27.2 µM (active) in assay [2] and 2.64 µM (active) in assay [7].

On to `COC(C=C(C)CCC=C(C)C)OC`, for which the outcome in assay [1], in assay [2] and in assay [5] was inactive. The AC50 in assay [7] was 57.2 µM (active).

Turning to `COC(=O)c1ccccc1C`, the molecule was classed as inactive in assay [1], in assay [2] and in assay [7].

For the molecule `O=C(O)c1cc(O)c2ccccc2c1O`, the molecule was classed as inactive in assay [1], in assay [2] and in assay [6]. The AC50 in assay [7] is 9.25 µM (active); in assay [5] it was 2.31 µM (active).

For the molecule `C=C(C)[C@@H]1CC=C(C)CC1`, the outcome in assay [1] and in assay [4] was inactive.

Take `CC(=O)CCC1=C(C)CCCC1(C)C`: the molecule was called inactive in assay [1], in assay [3], in assay [7] and in assay [6]. Besides, in assay [5], the AC50 was 6.98 µM (active).

As for `CC(C)CC(=O)OCc1ccccc1`, the result in assay [1], in assay [2], in assay [7] and in assay [5] was inactive.

As to `CCOC(=O)c1ccccc1C`, the molecule was classed as inactive in assay [1], in assay [3], in assay [4] and in assay [5].

Regarding `COc1ccc(-c2coc3cc(O)cc(O)c3c2=O)cc1`, the AC50 in assay [1] was 7.31 µM (active); in assay [7], 27.1 µM (active); in assay [5], 26.6 µM (active). Moreover, the outcome in assay [3], in assay [4] and in assay [6] was inactive.

With `CCOC(=O)c1ccc(C)cc1`, the result in assay [1], in assay [2], in assay [7] and in assay [6] was inactive.

With `CC1C(C)(C)C2=C(C(=O)CCC2)C1(C)C` (configuration not stated), the result in assay [1], in assay [3], in assay [4], in assay [7] and in assay [6] was inactive.

`CC1=CCC2CC1C2(C)C` (configuration not stated): the outcome in assay [1], in assay [3], in assay [4], in assay [5] and in assay [6] was inactive.

Turning to `O=C1CCCCC1C1CCCCC1` (configuration not stated), the molecule was classed as inactive in assay [1], in assay [3], in assay [4], in assay [7] and in assay [6].

Regarding `CC(=O)CCC=C(C)C`, the molecule was called inactive in assay [1], in assay [3] and in assay [7].

As for `C=CCNCC=C`, the call in assay [1], in assay [3], in assay [7] and in assay [5] was inactive.
